Measured values reported in PubChem BioAssay AID434970 (Sanford-Burnham Center for Chemical Genomics, 2010).
Hit rate of the full screen: of about 11,000 compounds, about 310 (2.8%) were called active. No stated cut-off is given here; in the data, active means activity change below about -85%; inactive means the rest. The list comes from a sample in which actives are over-represented; it also holds similar structures and randomly drawn compounds.

System: intestinal alkaline phosphatase [Mus musculus]
Assay: mouse intestinal phosphatase enzyme activation – biochemical, luminescence, single concentration, confirmation (AID 434970)
Details: purified mouse IAP, CDP-Star luminescence, 30 min, at 10 µM; activation factor: measured here: IAP activation factor, stronger effect = higher value; activity change, negative = activation: stronger effect = lower value

| SMILES | activation factor | activity change, negative = activation |
| --- | --- | --- |
| Cc1cc(C)cc(NC(=S)NCc2ccc3c(c2)OCO3)c1 | 1.81 | -80.9% (inactive) |
| CN(C)S(=O)(=O)Oc1cccc(C(=O)Nc2ccc(Cl)cc2)c1 | 0.992 | 0.85% (inactive) |
| CCN(CC)S(=O)(=O)c1ccc2c(c1)nc(SCc1nc3ccsc3c(=O)[nH]1)n2CC | 0.992 | 0.85% (inactive) |
| CCOC(=O)C1=CN(Cc2ccco2)S(=O)(=O)N(CC)C1c1cccc(OC)c1 (stereo not given) | 1.02 | -1.7% (inactive) |
| O=C(CN1N=C(C(F)(F)F)CC1(O)c1ccc([N+](=O)[O-])cc1)c1ccccc1 (stereo not given) | 1.07 | -7.45% (inactive) |
| CCN1CCN(C(=O)CN(c2ccccc2C)S(C)(=O)=O)CC1 | 1.04 | -3.5% (inactive) |
| CCOc1ccccc1N1CCN(S(=O)(=O)c2ccc3c4c(cccc24)C(=O)N3)CC1 | 0.442 | 55.8% (inactive) |
| COc1cccc(-c2cc(C(F)(F)F)n3ncc(C(=O)NCC4CCCO4)c3n2)c1 (stereo not given) | 1.05 | -4.65% (inactive) |
| O=C(Nc1ccc2c(c1)CCC2)Nc1ccccc1F | 1.69 | -68.5% (inactive) |
| Cc1cc(C)cc(NC(=O)NC2CCCCCCC2)c1 | 3.37 | -237% (active) |
| Cc1ccccc1NC(=S)NC(NC(=O)COc1ccccc1)C(Cl)(Cl)Cl (stereo not given) | 1.73 | -73% (inactive) |
| CCn1nnnc1SCC(=O)c1cccc(OC)c1 | 0.96 | 4.05% (inactive) |
| COc1ccc(NC(=O)Nc2ccc3c(c2)C(=O)N([C@H](C)CO)C[C@H](C)[C@@H](CN(C)C(=O)Nc2ccccc2)O3)cc1 | 1.59 | -59.5% (inactive) |
| O=C(Nc1cccc(F)c1)Nc1cccc(Cl)c1 | 2.11 | -111% (active) |
| COCCn1c(-c2cc(OC)c(OC)c(OC)c2)nc2oc3ccccc3c(=O)c2c1=O | 0.931 | 6.9% (inactive) |
| O=C(Nc1nc2ccc(S(=O)(=O)N3CCCCC3)cc2s1)C1CCCO1 (stereo not given) | 0.96 | 4.05% (inactive) |
| COC(=O)c1cn(NC(=O)C2CCCO2)c(=O)c2ccccc12 (stereo not given) | 1.03 | -3.3% (inactive) |
| CCn1c(CC(=O)Nc2ccc(C)cc2)nnc1SCC(=O)NCc1ccccc1 | 1 | -0.4% (inactive) |
| CC(=O)NC1CC2CCCC(C1)N2CC(=O)Nc1ccccc1 (stereo not given) | 1.09 | -9.05% (inactive) |
| CCc1nnc(NC(=O)C2CCCN2C(=O)Nc2ccccc2OC)s1 (stereo not given) | 1.12 | -12.2% (inactive) |
| Cc1ccc(SCC(=O)Nc2ccc(N3CCN(C)CC3)c(F)c2)c(C)c1 | 1.13 | -13% (inactive) |
| CC(C)NC(=O)c1ccc(CNC(=O)OCC(F)(F)F)cc1 | 1.05 | -5.05% (inactive) |
| CC(=O)NC(NC(=S)Nc1ccc(N=Nc2ccccc2C)cc1C)C(Cl)(Cl)Cl (stereo not given) | 0.848 | 15.2% (inactive) |
| CSc1ccc(CN2CCC(n3nccc3NC(=O)CCCc3ccccc3)CC2)cc1 | 2.27 | -126% (active) |
| C[C@H](CO)N1C[C@H](C)[C@@H](CN(C)C(=O)Nc2ccccc2)Oc2ccc(NC(=O)Nc3ccc4c(c3)OCO4)cc2C1=O | 2.17 | -117% (active) |
